# High-throughput results deposited in PubChem by several laboratories.
# Hsp70 activator: switches on Hsp70 transcription | HeLa Hsp70 promoter luciferase reporter, luminescence; scaled: vehicle 0, proteasome-inhibitor control 100% | AID 1203 | activation, % at 10 µM | hit rate 0.04% among 200,000;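 active = activation above the mean across all tested compounds plus 3 SD, cutoff set per campaign, cut at about 5.5% in these data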;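 note: 100% = MG132 at 30 µM as the positive control and 0% = DMSO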
# CHOP inh: inhibitors of CHOP induction in ER stress response; hit rate 3.8% among 220,000; inhibition, % at 10 µM; CHO-K1 CHOP-promoter luciferase, tunicamycin-induced, 15-18 h;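 active = compounds that reduced the stress-induced luciferase reporter signal by more than about 70% of percent inhibition, limit read from the data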;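 note: 0% = tunicamycin plus vehicle and 100% = wells without tunicamycin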
# S1P4 antag: blocks the human S1P4 receptor. O95977. S1P4-expressing cells, antagonist mode, reporter read-out. inhibition, % at 4.98 µM. hit rate 0.26% among 220,000. AID 1510; in the data active = inhibition above about 29%;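 note: 0% = wells stimulated with agonist and 100% = vehicle wells without agonist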
# Target sequence (O95977 whole entry, looked up): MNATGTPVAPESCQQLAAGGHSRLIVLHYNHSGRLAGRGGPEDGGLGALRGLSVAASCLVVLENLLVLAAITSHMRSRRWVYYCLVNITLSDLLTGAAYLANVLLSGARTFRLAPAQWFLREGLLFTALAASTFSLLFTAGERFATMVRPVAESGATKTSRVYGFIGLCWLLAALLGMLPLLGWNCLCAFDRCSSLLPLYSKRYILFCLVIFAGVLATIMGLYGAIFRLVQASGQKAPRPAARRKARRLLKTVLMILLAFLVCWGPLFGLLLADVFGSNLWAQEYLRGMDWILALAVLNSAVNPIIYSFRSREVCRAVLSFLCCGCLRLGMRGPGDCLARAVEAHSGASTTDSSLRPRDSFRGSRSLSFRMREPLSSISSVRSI
# S1P4 agonist: human S1P4 receptor agonism; S1P4-expressing cell line, agonist reporter assay; activation, % at 4.98 µM; hit rate 0.35% among 220,000; AID 1509; in the data active = activation above about 11%;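 note: 0% = DMSO vehicle and 100% = reference agonist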
# An asterisk follows results filed as active; · = not tested or not shown. A selection: hits, their analogues and other compounds. The true share with any hit is near 4.2%.
SMILES,Hsp70 activator,CHOP inh,S1P4 antag,S1P4 agonist
COC(=O)Cc1[nH]nc2c1C(C1C=CCCC1)C(C#N)=C(N)O2 (stereo unspecified),0,36,-7,-1
CN(C)CCN(C(=O)/C=C/c1cccs1)c1nc2c(F)cc(F)cc2s1,0,106*,-11,1
Cc1ccc(Cn2c(NCCc3ccccc3)nc3c2c(=O)n(C)c(=O)n3C)cc1,0,79*,7,0
O=C(O)c1ccc(/C=N/NC(=S)NCCN2CCOCC2)cc1,0,-5,-18,1
CCC(=O)N(Cc1ccco1)c1nc(-c2cc(OC)ccc2OC)cs1,0,75*,-4,0
C=CCn1c(C)cc(C(=O)Cn2ncc(Cl)c(Cl)c2=O)c1C,0,75*,-2,-1
CCOC(=O)c1c(NC(=O)CN2C(=O)NC3(CCCCC3)C2=O)sc(C)c1-c1ccc(C)cc1,0,71*,-17,-1
Cn1c(=O)cc(-c2ccccc2)c2ccccc21,0,80*,-25,2
C=CCn1c(COc2cccc(C)c2C)nnc1SCC(=O)N1CCN(c2ccccc2)CC1,0,71*,-23,2
Cc1cccc(NC(=O)C2C(c3ccccc3)C2(Cl)Cl)c1 (stereo unspecified),0,74*,14,1
Cc1ccc(COc2ccc(/C=N/NC(=O)c3nnn(-c4nonc4N)c3COc3ccc(F)cc3)cc2)cc1,·,82*,-4,1
O=C(CCc1ccccc1)Nc1nnc(-c2ccc3c(c2)OCCO3)o1,0,3,-6,0
C=CCn1c(NCCc2ccccc2)nc2c1c(=O)n(C)c(=O)n2C,0,43,-10,1
O=C1Nc2ccccc2OC1CC(=O)N1CCOCC1 (stereo unspecified),0,30,3,0
Cc1ccc2nc(NC(=O)CCNS(=O)(=O)c3cccs3)sc2c1,0,73*,-30,0
CCOC(=O)C1=C(C)N=C2c3ccccc3C(=O)C2C1c1ccc(C)cc1 (stereo unspecified),0,74*,-4,-2
CN(Cc1ccccc1)Cc1nc2c(c(=O)n(C)c(=O)n2C)n1CCCc1ccccc1,0,77*,-8,-3
CCCCNC(=O)NC1C(NC(=O)NCCCC)N(C)C(=O)N1C (stereo unspecified),0,-3,-10,-2
Cc1cccc2c1[nH]c1nc(N/N=C\c3ccco3)nnc12,0,85*,-20,1
N#Cc1ccccc1NC(=O)C1SC(=Nc2ccccc2)C(C(=O)Nc2ccc(Cl)cc2)=C1N (stereo unspecified),0,100*,-13,1
C/C=C/Cn1c(SCc2ccc(Cl)cc2)nc2c1c(=O)[nH]c(=O)n2C,0,76*,-13,2
CCOc1ccccc1OCC(=O)NCc1ccco1,0,77*,3,-1
CC(C)OCCCNC(=O)c1cccs1,0,-12,1,0
Cc1ccc(C(=O)Nc2ccc(N3CCCC3)cc2)cc1,0,28,-7,1
COC(C(=O)NNC(=O)Cc1ccc(Cl)cc1)c1ccccc1 (stereo unspecified),·,2,8,-1
SMILES,Hsp70 activator,CHOP inh,S1P4 antag,S1P4 agonist
O=C1c2ccccc2C2=Nc3ccccc3SC(c3ccc(Cl)cc3)C12 (stereo unspecified),0,16,0,0
CCOC(=O)c1cc(-c2cc(OC)c(OC)c(OC)c2)nc2c1c(=O)[nH]c(=O)n2Cc1ccccc1,0,31,-32,0
N=C1C(=O)OCC1c1ccccc1NC(=O)Nc1ccccc1 (stereo unspecified),0,8,1,2
CC1CCC2C(C1)c1sc(=O)[nH]c1SC2(C)C (stereo unspecified),0,83*,1,2
COc1ccc(CCC(C)Nc2cccc(F)c2)cc1 (stereo unspecified),0,88*,-11,-1
O=C(NCc1cccnc1)c1ccc(COc2ccc(Cl)cc2)cc1,0,71*,-18,-2
Cc1ccc(/C=C2/NC(=O)N(c3ccccc3)C2=O)o1,0,8,-14,-1
C=CCn1c(=O)c2ccc(C(=O)NCc3ccccc3)cc2n(Cc2ccc(Cl)cc2)c1=O,0,86*,-4,-1
CCN(CC)C(=O)C1CCCN(Cc2ccc3c(c2)OCO3)C1 (stereo unspecified),0,31,2,-2
NC(=O)c1cccn1Cc1ccccc1Cl,0,-12,-8,-1
CC(NS(=O)(=O)/C=C/c1ccccc1)C(=O)O (stereo unspecified),0,86*,-2,0
CC(C)CCNC(=O)c1ccc(CSCc2cccc(F)c2)o1,0,90*,2,1
C/C(=N\Nc1ccc(F)cc1F)c1ccc(F)cc1,0,-3,7,0
Cc1cc(Cl)ccc1OC(C)C(=O)N1CCCN(C(=O)C(C)Oc2ccc(Cl)cc2C)CC1 (stereo unspecified),0,58,-20,1
O=C(Nc1nnc(-c2ccc3c(c2)CCCC3)o1)C1CCCCC1,0,84*,-13,1
O=C(N/N=C/c1ccc(Cl)cc1Cl)C1CCN(c2ncc(C(F)(F)F)cc2Cl)CC1,0,96*,-2,-1
COc1ccccc1-c1cc(SC)c(C#N)c(=O)o1,0,94*,-12,0
N#Cc1c(NC(=O)c2ccncc2)sc2c1CCC2,0,-2,-9,1
CCOC(=O)Cc1csc(NC(=O)c2c(O)c3ccccc3n(CC(C)C)c2=O)n1,-1,85*,9,-4
Clc1ccc2nc(-c3ccncc3)cc(-c3ccccc3)c2c1,0,55,10,2
COc1ccc(Cn2c(C)c(C)c(C#N)c2NC(=O)Nc2cccc(Cl)c2)cc1,0,81*,-4,1
COc1ccc(C(=O)Nc2ccc3c(c2)C(=O)c2ccccc2C3=O)cc1OC,0,3,-23,0
CCOc1ccc2c(c1)c(C(C)=O)c(C)n2-c1ccccc1,-1,60,-4,0
O=C(O)CCCNC(=O)/C(=C\c1ccccc1F)NC(=O)c1ccccc1,0,14,-1,3
Cc1csc(NC(=O)CSc2nnc(NC(=O)COc3ccc(Cl)cc3)s2)n1,0,93*,-8,1
SMILES,Hsp70 activator,CHOP inh,S1P4 antag,S1P4 agonist
CC(Oc1ccc(Cl)cc1Cl)C(=O)NCCN1CCOCC1 (stereo unspecified),0,18,7,0
CCN(C(=O)CCc1nc(-c2ccccc2F)no1)c1cc(OC)ccc1OC,0,31,4,1
CCOC(=O)c1cc(CC)sc1NC(=O)CC1Sc2ccc(C(F)(F)F)cc2NC1=O (stereo unspecified),-1,82*,-19,1
Cc1ccccc1C(=O)Nc1sc2c(c1C(=O)O)CCC2,0,85*,2,0
O=C(CN1CCN(S(=O)(=O)c2ccc(F)cc2)CC1)Nc1ccc(Cl)c(C(F)(F)F)c1,0,65,4,3
CCOC(=O)COc1cc(N)c(Cl)cc1Cl,0,-2,-13,1
Cn1c(SCc2cccnc2)nc2c(c1=O)SCC2,0,19,-4,1
